Results on 40 compounds are retold here after PubChem BioAssay (NCATS).

Records with an inconclusive call do not appear. The source made the active and inactive calls. The call rests on the fitted dose curve; in most records, active means well fitted inhibition curve with a large enough effect; inconclusive means small, poorly fitted or top-dose-only effect; inactive means no such curve, though single readings can be large or run the other way.

The target of this experiment is Retinaldehyde dehydrogenase 3 (Homo sapiens) (UniProt P47895). Kind of experiment: qHTS for Inhibitors of the Aldehyde Dehydrogenase Family (ALDH1A3) Primary screen (AID 2061315).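 Further: plate controls were DMSO vehicle for no effect and reference inhibitor for full effect.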 To be noted: ALDH inhibition qHTS; series mostly up to 56 µM; activity change, negative = inhibition: at the top concentration. (In general: Quantitative high-throughput screening tests each substance at several concentrations.)
Take `S=P(c1ccccc1)(c1ccccc1)c1c[n+](C/C=C/c2ccccc2)c2ccccn12`: the “activity change, negative = inhibition” value is 2.17% (inactive).

With `CC1=C(C(=O)n2ccc3ccccc32)C(c2ccccc2Br)N=C(Nc2nc3ccccc3o2)N1` (stereo not given), the “activity change, negative = inhibition” value is 18.5% (inactive).

Regarding `O=C(CNC(=O)c1ccc(-c2ccccc2)cc1)OC(C(=O)Nc1cc(C(F)(F)F)ccc1Cl)c1ccccc1` (stereo not given), the “activity change, negative = inhibition” value is 1.92% (inactive).

As to `COc1ccc(-n2ncc3c2CCCC3NC(=O)c2ccc3ncccc3c2)cc1` (stereo not given), the “activity change, negative = inhibition” value was -1.57% (inactive). On the same count and under the same terms, the same measure for `COc1cc2ncnc(Nc3cccc(O)c3)c2cc1OC`: -11.8% (inactive); for `Fc1cccc(-c2nc3ccccc3s2)c1`: -12.9% (inactive). Same read-out and setting: in the case of `C=C1C(=O)O[C@H]2C1CCC(C)=C1C(=O)C=C(C)[C@@]12O` (stereo not given in full) it was -15.6% (inactive).

With `COc1ccc(C(=O)Nc2ccc(-c3nc4ccccc4[nH]3)cc2)cc1OC`, the “activity change, negative = inhibition” value was -12.3% (inactive). On the same count and under the same terms, the same measure for `C=C(NC(=O)C(=C)NC(=O)c1csc(C2=NC3c4csc(n4)C4NC(=O)c5csc(n5)C(C(C)(O)C(C)O)NC(=O)C5CSC(=N5)/C(=C/C)NC(=O)C(C(C)O)NC(=O)c5csc(n5)C3(CC2)NC(=O)C(C)NC(=O)C(=C)NC(=O)C(C)NC(=O)C(C(C)CC)NC2C=Cc3c(C(C)O)cc(nc3C2O)C(=O)OC4C)n1)C(N)=O` (stereo not given): 24.7% (inactive). On the same count and under the same terms, the same measure for `COc1ccc(CNc2ccc(S(=O)(=O)Nc3nccs3)cc2)c(O)c1`: 11.3% (inactive); for `O=S(=O)(c1ccc2c(c1)OCCO2)N1CCN(S(=O)(=O)c2cccc3cccnc23)CC1`: -12.2% (inactive). Take `CCn1cnc2c(Nc3cccc(Cl)c3)nc(C#N)nc21`: the “activity change, negative = inhibition” value was 6.83% (inactive). Same read-out and setting: the same measure for `COc1ccc(-c2nnc3n2N=C(c2ccc(OC)c(OC)c2)CS3)c(OC)c1`: -3.96% (inactive); for `Cc1cc(NC(=O)Nc2nnc(-c3ccncc3)s2)ccc1F`: -0.422% (inactive).

Regarding `c1nc(NCCc2cnc[nH]2)c2cc(-c3ccc4c(c3)OCO4)ccc2n1`, the Potency result is “inactive”. On to `CCC(=O)NC(c1cccs1)c1cc(Br)c2cccnc2c1O` (stereo not given), for which the “activity change, negative = inhibition” value is 14% (inactive). With `CN1C2CCC1CC(OC(=O)[C@H](CO)c1ccccc1)C2` (stereo not given in full), the “activity change, negative = inhibition” value is 0.907% (inactive). Still for that read-out and setting: in the case of `Nc1cc(NC(=O)Nc2nnc(-c3ccncc3)s2)ccc1Cl` it was 11.1% (inactive); in that of `O=S(=O)(NC1CCN(S(=O)(=O)c2ccc3c(c2)OCCO3)C1)c1c(F)cccc1F` (stereo not given), 21.5% (inactive).

Take `COc1cc(F)c(S(=O)(=O)N2CCCN(S(=O)(=O)c3ccc(NC(C)=O)cc3)CC2)c(F)c1`: the “activity change, negative = inhibition” value is -4.69% (inactive). Consider `Cc1cc2c(s1)c1cnn(Cc3cccc(Cl)c3)c(=O)c1n2C`, for which the “activity change, negative = inhibition” value was -2.55% (inactive).

With `O=C1CCCC2CC(Nc3nc4ccccc4o3)CC(c3ccccc3)C12` (stereo not given), the “activity change, negative = inhibition” value is 4.45% (inactive).

Consider `O=C(OCC#CCSc1nnc(-c2cccs2)o1)c1ccc(F)cc1`, for which the “activity change, negative = inhibition” value is -2.29% (inactive). Same read-out and setting: the same measure for `Cc1ccc(-c2ccc(=O)n(CC(=O)NCCCN(C)C)n2)cc1`: -3.3% (inactive).

Turning to `O=C(OCC#CCSc1nnc(-c2cccc3ccccc23)o1)c1sc2ccccc2c1Cl`, the “activity change, negative = inhibition” value is 5.04% (inactive). As for `COc1ccc(NC(=O)c2cnn3c(C)cc(C)nc23)cc1`, the “activity change, negative = inhibition” value was 0.244% (inactive). Still for that read-out and setting: the same measure for `O=C1CCCC2=C1C(c1[nH]ncc1Cl)NC(=NCc1cccnc1)N2` (stereo not given): 0.136% (inactive). On the same count and under the same terms, in the case of `CC(=O)N[C@H](C(=O)N[C@@H](C)C(=O)N[C@H](C#N)CC(=O)O)C(C)C` it was 15.3% (inactive). Turning to `COc1ccc(C(=O)Nc2nc(-c3ccccc3)cs2)cc1NS(=O)(=O)c1ccc(C)cc1`, the “activity change, negative = inhibition” value was -8.56% (inactive). Same read-out and setting: in the case of `Cc1cc(Nc2nc(-c3ccccc3)nc3ccccc23)n[nH]1` it was 2.42% (inactive); in that of `Fc1cccc(CNc2ncnc3ccc(-c4ccoc4)cc23)c1`, -5.95% (inactive).

As for `O=C(NC1CCCc2c1cnn2-c1ccc(F)cc1F)c1ccccc1` (stereo not given), the Potency result is “inactive”. As for `CC1(C)CC(=O)C2=C(C1)NC(Nc1nc3ccccc3o1)=NC21CCCC1`, the “activity change, negative = inhibition” value is -11.3% (inactive). Same read-out and setting: the same measure for `COC(=O)c1ccc(O)c2ncccc12`: 6.83% (inactive); for `CCNC(=O)c1ccc(-c2ccc3ncnc(NCC(C)(C)C)c3c2)o1`: -12.6% (inactive). Still for that read-out and setting: the same measure for `COc1cc(NC(=O)c2cnn3c(C)cc(C)nc23)cc(OC)c1OC`: -2.15% (inactive); for `Cc1cc(C)n2ncc(C(=O)Nc3ccncc3)c2n1`: -6.03% (inactive). `CC(=O)Nc1ccc(S(=O)(=O)N2CCCN(S(=O)(=O)c3ccc4c(c3)OCCO4)CC2)cc1`: the “activity change, negative = inhibition” value is -4.51% (inactive). Still for that read-out and setting: in the case of `COCCN(CCOC)c1nc(C)nc2c1nc(-c1ccccc1)n2CCN1CCOCC1` it was -0.285% (inactive); in that of `O=C1c2ccc(Nc3ccc(F)cc3F)cc2CCc2ccc(OCC(O)CO)cc21` (stereo not given), -26% (inactive).
